# PubChem BioAssay
# The source made the active and inactive calls. Unless noted, no rule for the calls is given here.
# Assays:
# [1] = compound effects on lung adenocarcinoma cell viability – A549, calcein-AM fluorescence, 48 h, basal, profiling panel (AID 1162); conditions: higher = more signal; also: test concentration not given here
# [2] = compound effects on differentiated 3T3-L1 adipocyte viability – cell-based, 3T3-L1 adipocytes, calcein-AM fluorescence, 48 h, basal, profiling panel (AID 1163); conditions: 3T3-L1 adipocytes viability, higher = more signal; also: test concentration not given here
# [3] = compound effects on hepatocellular carcinoma cell viability – HepG2, calcein-AM fluorescence, 48 h, basal, profiling panel (AID 1164); conditions: higher = more signal; also: test concentration not given here
# [4] = compound effects on multiple myeloma cell viability – MM1S, calcein-AM fluorescence, 48 h, basal, profiling panel (AID 1165); conditions: higher = more signal; also: test concentration not given here
# [5] = calcein-AM signal in unstimulated myeloma cells – cell-based, calcein-AM fluorescence, 48 h, PK04 Diversity Set, profiling panel (AID 1166); conditions: RPMI8226 myeloma viability, higher = more signal;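 also: cells grown under basal conditions without added stimulus; test concentration not given here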
# [6] = JC-1 mitochondrial signal, unstimulated HepG2 cells – cell-based, JC-1 fluorescence, 24 h, 100 nL compound, profiling panel (AID 1167); conditions: HepG2 mitochondrial potential, higher = more signal; also: test concentration not given here
# [7] = JC-1 mitochondrial signal, unstimulated adipocytes – cell-based, JC-1 fluorescence, 3T3-L1 adipocytes, 24 h, 100 nL compound, profiling panel (AID 1168); conditions: JC-1 mitochondrial fluorescence, higher = more signal, called active from +8 up or from −8 down; also: test concentration not given here
# [8] = JC-1 mitochondrial signal, unstimulated myeloma cells – cell-based, JC-1 fluorescence, RPMI8226, 24 h, 100 nL compound, profiling panel (AID 1169); conditions: JC-1 mitochondrial potential fluorescence, higher = more signal; also: test concentration not given here
# [9] = JC-1 mitochondrial signal, unstimulated MM1S myeloma – cell-based, JC-1 fluorescence, 24 h, 100 nL compound, profiling panel (AID 1170); conditions: MM1S mitochondrial potential, higher = more signal; also: test concentration not given here
# [10] = resazurin metabolic signal in A549 cells – cell-based, resazurin fluorescence, 24 h, PK04 Diversity Set, profiling panel (AID 1171); conditions: A549 viability, higher = more signal, called active from +8 up or from −8 down; also: test concentration not given here
# [11] = resazurin metabolic signal in HepG2 cells – cell-based, resazurin fluorescence, 24 h, PK04 Diversity Set, profiling panel (AID 1172); conditions: HepG2 viability, higher = more signal; also: test concentration not given here
# [12] = budding yeast growth changes without added modifier – OD600, strain BY4716, 24 h, basal condition, primary screen (AID 1173); conditions: S. cerevisiae BY4716 growth, OD600, 24 h; higher = more signal, called active from +8 up or from −8 down
# [13] = viability profiling in MM1S myeloma cells – cell-based, resazurin fluorescence, basal, 24 h, PK04 Diversity Set, profiling panel (AID 1174); conditions: higher = more signal, called active from +8 up or from −8 down; also: test concentration not given here
# [14] = molecular target: Dihydroorotate dehydrogenase (quinone), mitochondrial (Plasmodium falciparum (isolate 3D7)) (UniProt Q08210); experiment: inhibition of P. falciparum DHODH – biochemical, C-terminal His tag, absorbance 600 nm, primary screen (AID 1175); conditions: PfDHODH enzyme, DCIP absorbance 600 nm; higher = more signal, called active from +8 up or from −8 down;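 also: recombinant parasite enzyme with a five histidine tag at its C terminus; test concentration not given here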
# [15] = inhibition of PAO1 biofilm formation – strain PAO1, LB-PBS medium, absorbance 600 nm, primary screen (AID 1176); also: test concentration not given here; conditions: P. aeruginosa PAO1 growth/biofilm, A600, 12 h; higher = more signal
# [16] = growth modulation of vineyard yeast isolate – strain RM11-1a, OD600, basal, 24 h, primary screen (AID 1177);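 also: cultures grown under basal conditions with no added stressor; test concentration not given here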; conditions: S. cerevisiae RM11-1a growth, OD600, 24 h; higher = more signal, called active from +8 up or from −8 down
# [17] = growth of efflux-deficient E. coli DRC39 – strain DRC39, OD650, 24 h, E. coli filamentation inducers, primary screen (AID 1178);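 also: growth measured as culture turbidity by optical density at 650 nm; test concentration not given here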; conditions: E. coli DRC39 acrAB, higher = more signal, called active from +8 up or from −8 down
# [18] = growth of efflux-deficient E. coli DRC39 – strain DRC39, OD650, 48 h, E. coli filamentation inducers, primary screen (AID 1179);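 also: screen aims at cell division blockers that make cells filament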; conditions: E. coli DRC39 delta-acrAB growth, higher = more signal, called active from +8 up or from −8 down
# [19] = viability profiling in RPMI8226 myeloma cells – cell-based, resazurin fluorescence, basal, 24 h, PK04 Diversity Set, profiling panel (AID 1180); conditions: higher = more signal;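 also: RPMI8826 multiple myeloma cell line at 5000 cells per well; test concentration not given here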
# [20] = molecular target: E3 ubiquitin-protein ligase XIAP (Homo sapiens) (UniProt P98170); experiment: small molecules binding XIAP protein – biophysical, small-molecule microarray, fluorescence 635 nm, primary screen (AID 1181); conditions: higher = more signal;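 also: score merges 667 nm emission and signal to noise over triplicate slides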
# E3 ubiquitin-protein ligase XIAP (Homo sapiens), sequence (P98170 whole entry, looked up): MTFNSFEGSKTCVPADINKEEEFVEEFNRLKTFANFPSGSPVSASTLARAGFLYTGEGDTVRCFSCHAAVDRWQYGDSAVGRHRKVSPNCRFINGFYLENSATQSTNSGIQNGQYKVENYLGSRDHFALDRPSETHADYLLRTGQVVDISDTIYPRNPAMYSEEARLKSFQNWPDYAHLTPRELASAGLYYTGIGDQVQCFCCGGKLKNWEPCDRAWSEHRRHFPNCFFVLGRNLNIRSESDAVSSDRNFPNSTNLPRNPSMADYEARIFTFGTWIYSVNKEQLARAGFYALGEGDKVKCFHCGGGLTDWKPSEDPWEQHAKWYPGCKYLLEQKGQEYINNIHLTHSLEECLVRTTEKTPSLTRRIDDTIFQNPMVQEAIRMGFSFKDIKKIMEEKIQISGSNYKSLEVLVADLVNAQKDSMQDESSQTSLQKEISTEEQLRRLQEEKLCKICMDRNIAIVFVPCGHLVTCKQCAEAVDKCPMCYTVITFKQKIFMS
# Dihydroorotate dehydrogenase (quinone), mitochondrial (Plasmodium falciparum (isolate 3D7)), sequence (Q08210 whole entry, looked up): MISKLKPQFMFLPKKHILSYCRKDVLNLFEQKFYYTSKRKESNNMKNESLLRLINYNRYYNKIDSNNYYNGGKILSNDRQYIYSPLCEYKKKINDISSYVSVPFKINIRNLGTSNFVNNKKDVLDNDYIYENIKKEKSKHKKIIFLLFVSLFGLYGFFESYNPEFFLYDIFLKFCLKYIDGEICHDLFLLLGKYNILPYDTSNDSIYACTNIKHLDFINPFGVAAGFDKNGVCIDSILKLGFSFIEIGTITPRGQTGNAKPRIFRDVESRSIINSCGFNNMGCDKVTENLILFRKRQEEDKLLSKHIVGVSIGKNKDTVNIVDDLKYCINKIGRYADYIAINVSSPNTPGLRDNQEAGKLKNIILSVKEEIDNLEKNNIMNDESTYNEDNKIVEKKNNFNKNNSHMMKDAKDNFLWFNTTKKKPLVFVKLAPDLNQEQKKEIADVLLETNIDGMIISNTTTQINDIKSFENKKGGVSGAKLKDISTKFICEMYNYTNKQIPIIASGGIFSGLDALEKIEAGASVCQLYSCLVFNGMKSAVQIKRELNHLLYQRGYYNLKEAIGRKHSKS
SMILES,z-score [1],z-score [2],z-score [3],z-score [4],z-score [5],z-score [6],z-score [7],z-score [8],z-score [9],z-score [10],z-score [11],z-score [12],z-score [13],composite z-score [14],z-score [15],z-score [16],z-score [17],z-score [18],z-score [19],composite z-score [20]
CCCC[C@@H]1C[C@H]1[C@@H](NC(=O)c1cccs1)c1ccccc1C(F)(F)F,0.11,-0.556,-0.305,-0.6,-1.72,-2.45,-1.22 (inactive),-0.307,-1.24,-0.462 (inactive),-0.119,0.866 (inactive),-0.186 (inactive),-0.271 (inactive),0.591 (inactive),0.742 (inactive),-0.561 (inactive),-0.469 (inactive),0.276,0.99
CCOC(=O)C[C@H]1[C@H](OC(=O)c2ccccc2-c2ccccc2)[C@@H](NC(=O)c2ccc3ccccc3n2)c2cc(OCCCO)ccc2N1C(=O)Cc1ccc(OC)cc1,0.278,0.054,0.266,0.0554,-0.826,0.972,-0.363 (inactive),-0.209,-0.112,0.0225 (inactive),-0.271,0.64 (inactive),-0.343 (inactive),0.315 (inactive),0.413 (inactive),-0.384 (inactive),-0.42 (inactive),-0.281 (inactive),-0.0052,-0.408
C=CCC(OC(C)=O)[C@@H]1[C@@H](N(Cc2ccc(-c3ccccc3)cc2)C(=O)c2ccc(-c3ccccc3)cc2)c2cc(OCCCO)ccc2N1C(=O)c1ccc2ccccc2c1 (stereo not given in full),-0.77,0.676,0.313,-0.531,-0.685,1.42,-0.645 (inactive),0.795,0.563,0.204 (inactive),-0.723,0.416 (inactive),0.149 (inactive),-0.746 (inactive),0.35 (inactive),-0.583 (inactive),-0.91 (inactive),-0.756 (inactive),-0.205,0.0423
CC(=O)NCCCC[C@@H]1NC(=O)[C@@H]2C[C@H](C(=O)NCCCCCN)[C@H](c3cccc(OCCO)c3)N2C1=O,1.3,0.749,0.74,0.151,1.3,0.0102,0.608 (inactive),-0.721,-0.0434,0.914 (inactive),0.619,-0.659 (inactive),0.427 (inactive),-0.585 (inactive),0.392 (inactive),-1.42 (inactive),1.03 (inactive),1.9 (inactive),0.0926,0.087
C=CCNC(=O)[C@@H]1[C@H]2C(=O)O[C@H](c3ccccc3)[C@H](c3ccccc3)N2[C@H](c2ccccc2OCCO)[C@@]12C(=O)N(C(=O)OCCOC)c1ccc(C#CC3(O)CCCCCC3)cc12,-0.21,1.21,-1.27,-2.55,-3.61,-0.746,-0.389 (inactive),-0.816,-0.761,-0.628 (inactive),-0.405,0.605 (inactive),-2.57 (inactive),-1.91 (inactive),2.12 (inactive),0.766 (inactive),0.0265 (inactive),-0.609 (inactive),-3.27,0.133
COC(=O)[C@@]1(Cc2ccc(F)cc2)[C@H]2c3cc(C(=O)N(C)C)n(Cc4ccc(OC(F)(F)F)cc4)c3C[C@H]2CN1C(=O)c1ccccc1,-0.524,-0.859,-0.51,-0.225,0.218,-0.0759,-0.392 (inactive),-0.0137,-0.276,-0.914 (inactive),-0.674,0.825 (inactive),-0.933 (inactive),-0.0384 (inactive),0.604 (inactive),0.245 (inactive),-0.586 (inactive),-0.499 (inactive),-0.603,-0.102
C=CCNC(=O)[C@@H]1[C@H]2C(=O)O[C@H](c3ccccc3)[C@H](c3ccccc3)N2[C@H](c2ccc(O)cc2)[C@@]12C(=O)N(C(=O)OCCOC)c1ccc(C#CC3=CCCCC3)cc12,0.145,0.725,0.423,-2.13,-3.66,-1.9,0.889 (inactive),-0.825,-0.627,-0.966 (inactive),-0.411,0.0346 (inactive),-0.279 (inactive),0.235 (inactive),1.26 (inactive),0.891 (inactive),-0.713 (inactive),-0.277 (inactive),-1.09,-0.0056
CCC1=C2CN(Cc3ccccc3)[C@@H](C(=O)Cc3ccccc3)C2C=CCC1 (stereo not given in full),0.0398,1.47,-0.342,0.435,-0.96,0.821,0.152 (inactive),0.424,-0.948,0.822 (inactive),0.999,-3.13 (inactive),-0.192 (inactive),-3.14 (inactive),-1.61 (inactive),0.129 (inactive),0.941 (inactive),-0.0333 (inactive),-0.0509,0.0554
